Screening results as filed in PubChem.
Hits are enriched below; roughly 10% of the tested compounds scored in any of these assays.
BAZ2B block – BAZ2B (human) inhibition | AID 504333 | AlphaScreen BAZ2B-H3K14Ac peptide displacement | Potency, µM (titrated, usually from 114 µM), for the others: top-dose activity change, negative = inhibition, hits mostly inhibitors | hit rate 4.4% among 360,000; note: % is set by controls: 0 for no effect and ±100 for the full control effect; nearly all actives have a fitted effect of over 60% in size
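BAZ2B (50 nM) with biotin-H3(5-23)K14Ac peptide (50 nM) in PBS pH 7.4, 0.01% Tween-20, preformed 30 min, then compound 30 min at room temperature; top concentration 110uM. AlphaScreen streptavidin donor/nickel chelate acceptor beads (10 ug/mL final), 20 min dark, signal read.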
G9a inh – inhibitors of human histone lysine methyltransferase G9a; G9a H3K9 monomethylation, AlphaScreen, 2 h; Potency, µM (titrated, usually from 102 µM), inactives show top-dose activity, negative = inhibition, hits mostly inhibitors; hit rate 8.8% among 350,000; AID 504332; note: % is set by controls: 0 for no effect and ±100 for the full control effect; nearly all actives have a fitted effect of over 75% in size
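G9a (20 nM) preincubated 15 min RT with compounds, then 500 nM biotinylated H3K9 peptide and 20 uM SAM added; 2 h RT reaction. Monomethyl-H3K9 product detected by AlphaScreen with anti-H3K9me1 antibody, streptavidin donor and anti-rabbit IgG acceptor beads.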
JMJD2A Tudor inh – inhibitors of human JMJD2A Tudor domain; O75164; AlphaScreen JMJD2A-Tudor / H3K4me3 peptide binding; Potency, µM (top dose mostly 114 µM), inactives show at the highest dose activity change, negative = inhibition, most hits filed as inhibitors; hit rate 4.4% among 390,000; note: % is set by controls: 0 for no effect and ±100 for the full control effect; nearly all actives have a fitted effect of over 50% in size
GLS inh – glutaminase GLS (human) inhibition. O94925. GLS enzymatic activity, qHTS titration. Potency, µM (series often up to 45.5 µM), for the others: at the top dose activity change, negative = inhibition, hits mostly inhibitors. hit rate 0.21% among 410,000; note: % is set by controls: 0 for no effect and ±100 for the full control effect
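Assay buffer: 45 mM KH2PO4 pH 8.2, 0.02% Tween-20. hKGA acts on L-glutamine (1 mM solution added); product glutamate is reported by an oxidase/peroxidase Amplex Red coupling, with fluorescence taken at baseline and 30 min.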
L3MBTL1 block – blocks human L3MBTL1; Q9Y468; AlphaScreen L3MBTL1–H3K9me1 peptide binding; Potency, µM (doses to about 57.1 µM), without a hit: top-dose activity, negative = inhibition, most hits filed as inhibitors; hit rate 0.66% among 230,000; AID 485360; note: % is set by controls: 0 for no effect and ±100 for the full control effect; nearly all actives have a fitted effect of over 60% in size
Target sequence (Q9Y468 whole entry, looked up): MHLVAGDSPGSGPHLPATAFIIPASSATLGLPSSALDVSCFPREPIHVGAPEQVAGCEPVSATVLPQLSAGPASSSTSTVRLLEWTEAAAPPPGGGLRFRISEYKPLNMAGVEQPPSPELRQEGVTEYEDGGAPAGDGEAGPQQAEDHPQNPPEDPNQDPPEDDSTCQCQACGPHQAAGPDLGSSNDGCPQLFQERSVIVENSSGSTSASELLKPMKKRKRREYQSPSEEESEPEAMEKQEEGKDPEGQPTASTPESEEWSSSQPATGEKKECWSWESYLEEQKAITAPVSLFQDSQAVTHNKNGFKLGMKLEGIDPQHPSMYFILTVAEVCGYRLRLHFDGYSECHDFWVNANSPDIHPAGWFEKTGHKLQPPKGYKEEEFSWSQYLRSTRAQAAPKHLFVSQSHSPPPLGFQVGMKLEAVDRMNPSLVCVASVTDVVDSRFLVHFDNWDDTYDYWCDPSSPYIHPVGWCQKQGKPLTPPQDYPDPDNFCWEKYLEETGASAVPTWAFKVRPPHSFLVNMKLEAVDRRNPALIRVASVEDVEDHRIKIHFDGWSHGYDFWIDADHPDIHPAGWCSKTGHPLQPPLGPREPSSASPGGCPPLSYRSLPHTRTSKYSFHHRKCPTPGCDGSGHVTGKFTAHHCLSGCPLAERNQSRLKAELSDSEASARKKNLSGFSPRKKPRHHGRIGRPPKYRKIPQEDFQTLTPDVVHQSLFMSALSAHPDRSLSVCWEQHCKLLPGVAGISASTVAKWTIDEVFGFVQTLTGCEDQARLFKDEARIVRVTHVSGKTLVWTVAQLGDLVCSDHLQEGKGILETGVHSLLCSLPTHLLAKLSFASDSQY
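AlphaScreen proximity signal between nickel-chelate acceptor and streptavidin donor beads (final 10 ug/mL) reports binding of 50 nM L3MBTL1 to 75 nM biotin-H3 K9me1 peptide; complex incubated with compounds 30 min at room temperature; cefsulodin titration as control.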
HP1b chromo inh – inhibitors of HP1-beta chromodomain binding to methylated histone tails; Potency, µM (doses to about 114 µM), without a hit: top-dose activity change, negative = inhibition, hits mostly inhibitors; AID 540317; AlphaScreen HP1-beta / biotin-H3K9me3 peptide binding; hit rate 0.56% among 390,000; P83916; note: nearly all actives have a fitted effect of over 70% in size
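Compound inhibition of the preformed complex between 50 nM HP1-beta and 50 nM biotinylated H3K9me3 peptide was read by AlphaScreen. Buffer was PBS pH 7.4 with 0.01% Tween-20. Incubations ran 30 min at room temperature, with 10 ug/mL donor/acceptor beads.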
Active calls of the source: *; ? = inconclusive; / = no result given; [ ] = dose if it differs, or a comment. Calls come from the whole dose curve; as a rule, active = well fitted curve in the direction sought with a large enough effect; inconclusive = small, poorly fitted or top-dose-only effect, or another doubt; inactive = no such curve, though single readings can be large; an effect the other way counts as inactive or inconclusive. Potency is the fitted concentration of half-maximal effect.

SMILES	BAZ2B block	G9a inh	JMJD2A Tudor inh	GLS inh	L3MBTL1 block	HP1b chromo inh
CC/C(=N/O)c1cnnc(SC)n1	3%	19%[59 µM]	-5%	26%	3%	11%
COc1ccccc1NC(=O)c1sc(NC(=O)c2ccco2)c(C#N)c1C	-6%	-3%[59 µM]	-7%	19%	/	7%
CCN(CC)CCn1c(=S)[nH]c2cc3c(cc2c1=O)OCO3	-4%	45µM*	45µM*	8%	0%	12%
O=C(O)c1ccccc1C(=O)Nc1ccc(Oc2ccccc2)cc1	-15%	/	-25%	0%	1%	6%
O=C(Nc1ccc2oc(-c3cccnc3)nc2c1)c1ccc(-c2ccc(OC(F)(F)F)cc2)o1	-2%	?	-16%	-13%	/	38%
C=CCNC(=S)NNc1nc2c(c(=O)[nH]1)C1(CCCCC1)Cc1ccccc1-2	?	14µM*	?	7%	-6%	?
COc1cccc(C(=O)NCC(c2ccc(N(C)C)cc2)N2CCCC2)c1OC (stereo not given)	-39%	?	-15%	28%	/	17%
O=C(Nc1ccc2oc(-c3ccncc3)nc2c1)c1ccc(F)cc1	50µM*	82%	?	-6%	/	143%
COc1ccc(C2=NN(C(=O)c3ccco3)C(c3ccco3)C2)cc1OC (stereo not given)	-35%	?	-23%	0%	/	16%
COc1ccccc1NC(=O)C1=C(C)Nc2nc(SCc3cc(C)ccc3C)nn2C1c1ccccc1 (stereo not given)	4%	-2%[59 µM]	-6%	-6%	/	16%
N#C/C(=C\c1ccc(-c2cccc([N+](=O)[O-])c2)o1)C(=O)N1CCOCC1	-11%	-1%	?	-2%	-9%	-2%
Cc1ccc2c(c1)C(c1ccc(F)cc1)N(C(=O)COc1ccc(Cl)cc1Cl)CC(=O)N2 (stereo not given)	-14%	-11%[59 µM]	-18%	5%	/	16%
CC1=NN(c2cccc(C(=O)O)c2)C(=O)/C1=C\C=C/c1ccccc1	?	40µM*	?	16µM*	/	?
Cc1ccc(C)c(N2CCN(C(=O)c3cc(S(=O)(=O)N4CCCCC4)cn3C)CC2)c1	-30%	-30%[59 µM]	?	-7%	/	-2%[57 µM]
O=c1[nH]c2ccc(NCc3ccccc3F)cc2[nH]1	?	18µM*	?	1%	/	-1%
Cc1ccc(-c2ccc(C(=O)O)o2)cc1Cl	-15%	/	-13%	31%	8%	4%
O=C(O)c1cc2c(cc1NC(=O)c1c(F)cccc1F)OCCCO2	-13%	?	-13%	3%	/	10%
Cc1cc(Cl)c2oc(C(=O)N(C)C3CCOC3)c(C)c2c1 (stereo not given)	-17%	-7%	14µM*	?	/	6%
O=C(Cn1c(=O)oc2ccccc21)Nc1n[nH]c(=S)s1	-25%	1.3µM*	3.5µM*	-17%	-15%	?
COc1ccc(N2CC(C(=O)Nc3nc4ccc(S(C)(=O)=O)cc4s3)CC2=O)cc1 (stereo not given)	?	28µM*	-29%	-9%	/	-12%
O=C(CSc1nc2scc(-c3ccco3)c2c(=O)n1-c1ccccc1)N1CCOCC1	9%	3%[59 µM]	-27%	6%	-7%	21%
Cc1ccc(S(=O)(=O)Nc2ccc(-c3cn4ccc(C)cc4n3)cc2)cc1	-10%	45µM*	?	9%	-4%	2%
S=C1NCCNC(=S)NCCOCCOCCN1	-17%	-6%[59 µM]	40µM*	1%	/	-9%
C/C(O)=C(/C#N)c1nc2ccccc2[nH]1	?	10µM*	-29%	6%	0%	34%
O=C(COc1ccc(-c2nnco2)cc1)NCc1ccccc1Cl	-4%	-7%	-22%	10%	11%	21%
SMILES	BAZ2B block	G9a inh	JMJD2A Tudor inh	GLS inh	L3MBTL1 block	HP1b chromo inh
Cc1ccc(NC(=O)[C@@H](c2ccccc2)N2Cc3ccccc3C2=O)cc1F	-18%	-9%[59 µM]	-28%	8%	/	17%
O=C(CC1N=C2c3ccccc3N=C(SCc3ccccc3Cl)N2C1=O)NC1CCCCC1 (stereo not given)	-20%	5%[59 µM]	-28%	-16%	/	-10%
COCc1cc(=O)n2c(-c3ccccc3OC)n[nH]c2n1	-28%	3.2µM*	-18%	0%	-5%	11%
CCCCCCn1c(SCCCC)nc2c1c(=O)[nH]c(=O)n2C	-5%	?	-7%	0%	1%	26%
O=C(N/C=C/c1ccco1)Nc1cccc(Cl)c1	?	50µM*	?	2%	-15%	6%
COC(=O)c1ccc(NC(=O)C2CCN(S(=O)(=O)c3ccc4c(c3)CCCN4C(C)=O)CC2)cc1	-4%	-14%[59 µM]	-12%	3%	/	12%[57 µM]
O=C(CC1OC(=O)c2ccccc21)Nc1ccc(Cl)c(S(=O)(=O)N2CCCCC2)c1 (stereo not given)	1%	14µM*	-22%	7%	-5%	3%
Cc1nn(C)c2c1c(C(F)(F)F)cc(=O)n2CC(=O)NCc1ccc(OC(C)C)cc1	-6%	14%[59 µM]	-12%	-10%	/	8%
CCOc1ccc(C(=O)OC(C)CN2CCN(C)CC2)cc1 (stereo not given)	-18%	?	79µM*	17%	/	-10%
CC(c1ccccc1)n1c(-c2ccccc2F)n[nH]c1=S (stereo not given)	-2%	/	22µM*	-15%	-3%	20%
CN1CCN(c2nnc(-c3ccc(Cl)cc3)c3ccccc23)CC1	8%	4%[2.33 µM]	-12%	-3%	/	15%
COc1cccc2cc(C(=O)C3=C(O)C(=O)N(Cc4ccco4)C3c3cccnc3)oc12 (stereo not given)	-6%	?	79µM*	15%	/	10%
CCc1ccccc1-n1c(-c2ccncc2)n[nH]c1=S	0%	5.6µM*	10µM*	-2%	22%	28%
COc1cc2ccccc2cc1C(=O)Nc1ccc2oc(-c3cccc(C)c3)nc2c1	0%	-36%[59 µM]	-10%	18%	/	17%
CCOC(=O)c1c(-c2ccc(F)cc2)csc1NC(=O)C1CC=CCC1C(=O)O (stereo not given)	-31%	16µM*	-25%	-10%	?	?
Cc1cccc(CCNC(=O)c2nc(-c3ccc(Cl)cc3)n3c2CCCCC3)c1	10µM*	11µM*	14µM*	7%	/	-23%
COc1cccc(/C=C/C(=O)c2ccc(NS(=O)(=O)c3ccc(C)cc3)cc2)c1	?	2.5µM*	?	5%	-5%	-18%
Cc1cc(C(=O)O)ccc1-c1ccc(CO)o1	-26%	?	-7%	7%	?	46%
O=C(Cc1ccc(Cl)cc1)NCC(c1cccs1)S(=O)(=O)c1ccccc1 (stereo not given)	2%	-11%[59 µM]	-14%	-4%	/	17%[57 µM]
Cc1ccc(-n2nc3ccc(N)cc3n2)cc1C	50µM*	10µM*	-25%	5%	-20%	-12%
Cc1ccc(S(=O)(=O)CCC(=O)OCC(=O)N2CCN(S(=O)(=O)c3ccccc3)CC2)cc1	8%	50µM*	-16%	-8%	6%	35%
O=C(NN1C(=O)/C(=C\c2cccnc2)SC1=S)C(c1ccccc1)c1ccccc1	-29%	32µM*	?	8%	-11%	?
COc1ccc(OC)c(CNS(=O)(=O)c2c(C(=O)N3CCCCCC3)c(C)n(C)c2C)c1	-27%	5%[59 µM]	-25%	-4%	/	55%
